SENP7 block – SENP7 protease inhibition. inhibition, % at 5 µM. Q9BQF6. 330,000 compounds, 1.5% hits. AID 434973. recombinant SENP7, Z-RLRGG-aminoluciferin luminescence, 40 min;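 active = inhibition above about 50% at the single test dose, limit read from the data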;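 also: plate controls were DMSO with enzyme for no effect and no enzyme buffer wells for full effect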
Target sequence (Q9BQF6 706-1050 limits assumed): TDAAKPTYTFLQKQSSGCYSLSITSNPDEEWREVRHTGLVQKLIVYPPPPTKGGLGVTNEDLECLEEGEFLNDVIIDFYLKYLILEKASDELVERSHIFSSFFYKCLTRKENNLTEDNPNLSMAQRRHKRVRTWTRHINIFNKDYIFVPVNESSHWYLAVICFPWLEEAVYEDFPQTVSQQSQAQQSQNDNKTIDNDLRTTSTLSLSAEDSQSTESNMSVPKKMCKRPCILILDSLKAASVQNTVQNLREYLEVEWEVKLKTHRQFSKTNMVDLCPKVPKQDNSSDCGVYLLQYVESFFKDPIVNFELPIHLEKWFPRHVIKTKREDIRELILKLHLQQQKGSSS
AHR act – activates the human aryl hydrocarbon receptor. AHR-responsive luciferase reporter cells, luminescence. activation, % at 5 µM. 320,000 compounds, 2.5% hits. AID 2796; in the data active = activation above about 47%;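 also: 0% = vehicle wells and 100% = reference agonist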
SENP6 inh – blocks the human protease SENP6. 330,000 compounds, 1.8% hits. AID 2599. Recombinant SENP6 catalytic domain, aminoluciferin luminescence. inhibition, % at 10 µM;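 active = inhibition above about 50% at the single tested dose, limit read from the data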;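 also: plate controls were DMSO wells with enzyme for no effect and DMSO wells lacking enzyme for full effect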
EBI2 antag – blocks human EBI2 receptor beta-arrestin signaling; EBI2 beta-arrestin recruitment, luminescence, 7a,25-OHC stimulated; 360,000 compounds, 0.81% hits; AID 651636; P32249; inhibition, % at 5 µM; in the data active = inhibition above about 38%;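 also: enzyme fragment complementation signal reports receptor beta-arrestin coupling in cells; 0% = agonist plus DMSO wells and 100% = wells without agonist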
SENP8 block-1 – inhibitors of human SENP8 protease. Q96LD8. purified SENP8, Z-RLRGG-aminoluciferin cleavage, luminescence. inhibition, % at 10 µM. 330,000 compounds, 1.2% hits. AID 2540; in the data active = inhibition above about 50%
Target sequence (Q96LD8 whole entry, looked up): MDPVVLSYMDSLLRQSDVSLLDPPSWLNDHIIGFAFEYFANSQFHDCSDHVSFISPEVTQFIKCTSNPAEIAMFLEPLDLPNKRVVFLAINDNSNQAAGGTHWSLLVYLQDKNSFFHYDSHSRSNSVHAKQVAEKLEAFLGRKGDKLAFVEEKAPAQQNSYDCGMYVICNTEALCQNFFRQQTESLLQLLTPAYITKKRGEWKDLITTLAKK
SENP8 block-2 – inhibitors of human SENP8 protease | AID 602440 | inhibition, % at 20 µM | 360,000 compounds, 0.64% hits | recombinant SENP8, Nedd8 substrate fluorescence | Q96LD8; in the data active = inhibition mostly above about 40%, no sharp cut-off; inactive = mostly below about 27%
EBI2 antag conf – confirmation of human EBI2 receptor antagonists | EBI2 beta-arrestin luminescence, 7a,25-OHC antagonism | 2,400 compounds, 29% hits | inhibition, % at 5 µM | shares compounds with EBI2 antag;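 active = inhibition of at least 50%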
EBI2 agonist – counter-screen for EBI2 antagonists: EBI2 agonist activity; AID 652000; 2,400 tested, under 10 active; EBI2-expressing cells, agonist mode, luminescence, 60 min; 0% vehicle, 100% 7α,25-dihydroxycholesterol control; shares compounds with EBI2 antag; activation, % at 5 µM;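 active = activation of at least 50%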
bGal cs – inhibits E. coli beta-galactosidase, counter-screen for EBI2 antagonists; shares compounds with EBI2 antag; AID 652176; inhibition, % at 5 µM; purified beta-galactosidase, luminescent Galacton Star, 15 min; 2,400 compounds, 1% hits;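 active = replicate-average signal at least 3 plate SD below neutral wells, shown as high inhibition, flagging enzyme-inhibiting false positives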;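 also: 0% = DMSO wells with enzyme and 100% = wells lacking enzyme; higher means stronger loss of beta-gal luminescence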
* = called active by the depositor. Sampled rows, rich in hits. Any-hit rate of the full collection: about 5%.

CN(Cc1c(C(=O)N/N=C/c2cc(F)ccc2F)nnn1-c1nonc1N)C1CCCCC1 was read as SENP7 block 12, AHR act 2, SENP6 inh -1, EBI2 antag 20, SENP8 block-1 -16 and SENP8 block-2 9.
`COc1ccc(N(CC(=O)NCCSc2ccccc2)S(=O)(=O)c2ccccc2)cc1OC` gave SENP7 block 2, AHR act 0, SENP6 inh 6, EBI2 antag 48*, SENP8 block-1 4, SENP8 block-2 7, EBI2 antag conf 27, EBI2 agonist 1 and bGal cs 0.
Screening O=C(NCc1ccc(F)cc1)C1CCCN(C(=O)Nc2ccc(F)cc2)C1 (stereo unspecified) returned SENP7 block -11, AHR act -2, SENP6 inh 17, EBI2 antag 51*, SENP8 block-1 2, SENP8 block-2 7, EBI2 antag conf 33, EBI2 agonist 2 and bGal cs 1.
Screening CCCN1CCC(N2CCCC(C(=O)O)C2)CC1 (stereo unspecified) returned SENP7 block 6, AHR act 0, SENP6 inh 3, EBI2 antag 3, SENP8 block-1 3 and SENP8 block-2 13.
`O=C(COC(=O)/C=C/c1ccc(OC(F)F)cc1)Nc1ccc2[nH]c(=O)[nH]c2c1` gave SENP7 block 9, AHR act -1, SENP6 inh -2, EBI2 antag -6, SENP8 block-1 6 and SENP8 block-2 -6.
For CCOC(=O)N1CCN(C(=S)NC(=O)/C=C/c2ccc(C)cc2)CC1 the results were SENP7 block 0, AHR act -4, SENP6 inh 2, EBI2 antag 83*, SENP8 block-1 -8, SENP8 block-2 8, EBI2 antag conf 48, EBI2 agonist 0 and bGal cs 7.
For CCOc1ccc(/C=N/Nc2ccccn2)cc1OC the results were SENP7 block -5, AHR act 38, SENP6 inh -12, EBI2 antag 3, SENP8 block-1 -9 and SENP8 block-2 -12.
Cn1nc(C(C)(C)C)cc1NC(=O)C1(C)CCN1C(=O)CC(c1ccccc1)c1ccccc1 (stereo unspecified) was read as EBI2 antag 5 and SENP8 block-2 20.
For Cc1ccc(OCCSc2nc3ccccc3n2CC(=O)O)c(C(C)C)c1 the results were SENP7 block -7, AHR act 0, SENP6 inh 6, EBI2 antag 5, SENP8 block-1 -2 and SENP8 block-2 14.
For CCOC(=O)C1=C[C@@H](C(C)(C)C)N(S(=O)(=O)c2ccc(C)cc2)[C@H]1c1ccc(C#N)cc1 the results were EBI2 antag 42*, SENP8 block-2 4, EBI2 antag conf 30, EBI2 agonist 1 and bGal cs 6.
`CCCCn1c2ccccc2c2nnc(SCCN3CCCCC3)nc21` gave SENP7 block -4, SENP6 inh -4, EBI2 antag 49*, SENP8 block-1 -6, SENP8 block-2 16, EBI2 antag conf 13, EBI2 agonist -2 and bGal cs -11.
COCCNc1nc(-c2ccc(OC)cc2C)c2sc(-c3ccccc3)cc2n1 was read as EBI2 antag 42*, SENP8 block-2 inactive, EBI2 antag conf 19, EBI2 agonist -1 and bGal cs -13.
For CCc1cc(C(=O)N2CCCC(C(=O)c3ccc(C(F)(F)F)cc3)C2)n(C)n1 (stereo unspecified) the results were SENP7 block 0, SENP6 inh 5, EBI2 antag -3, SENP8 block-1 3 and SENP8 block-2 1.
Screening O=C(COc1ccc(Br)cc1)N1CCN(c2ccc([N+](=O)[O-])c(N3CCCCC3)c2)CC1 returned SENP7 block -3, AHR act 6, SENP6 inh -10, EBI2 antag 77*, SENP8 block-1 -4, SENP8 block-2 22, EBI2 antag conf 57*, EBI2 agonist -1 and bGal cs 9.
Cc1cc(Cl)ccc1OCC(=O)N1CCN(c2ncccn2)CC1 was read as SENP7 block 3, AHR act 8, SENP6 inh 4, EBI2 antag 56*, SENP8 block-1 6, SENP8 block-2 -28, EBI2 antag conf 36, EBI2 agonist 0 and bGal cs -18.
Screening O=C(c1cc2cc(F)ccc2[nH]1)N1CCN(c2cccc(Cl)c2)CC1 returned SENP7 block -3, AHR act 18, SENP6 inh 11, EBI2 antag 61*, SENP8 block-1 4, SENP8 block-2 10, EBI2 antag conf 48, EBI2 agonist -1 and bGal cs 0.
`O=C(Nc1ccc(Cl)cc1)N1CCN(c2ccc3nnc(-c4ccc(F)cc4)n3n2)CC1` gave SENP7 block -11, AHR act -4, SENP6 inh -6, EBI2 antag 48*, SENP8 block-1 -10, SENP8 block-2 -21, EBI2 antag conf 49, EBI2 agonist -2 and bGal cs -8.
`COc1ccccc1N1CCN(C(=O)/C=C/c2cccs2)CC1` gave SENP7 block -6, AHR act 5, SENP6 inh -34, EBI2 antag 48*, SENP8 block-1 4, SENP8 block-2 9, EBI2 antag conf 41, EBI2 agonist 2 and bGal cs 1.
CC1(C)NC(=O)N(CCC(=O)Nc2ccc(C(C)(C)C)cc2)C1=O was read as EBI2 antag -5 and SENP8 block-2 11.
`COc1ccc2cc(C(=O)N3CCN(c4ccc(F)cc4)CC3)[nH]c2c1` gave SENP7 block 5, AHR act 13, SENP6 inh -3, EBI2 antag 64*, SENP8 block-1 3, SENP8 block-2 -69, EBI2 antag conf 50*, EBI2 agonist -1 and bGal cs -16.
Screening Cc1ccc(NC(=O)C2CCCN2c2nn3c(=O)cc(C)nc3s2)cc1 (stereo unspecified) returned SENP7 block 7, AHR act 0, SENP6 inh 9, EBI2 antag 2, SENP8 block-1 -4 and SENP8 block-2 5.

Screens: PubChem, several laboratories
